TrxR1 inh-1 – rat TrxR1 inhibition. O89049. recombinant rTrxR1, NADPH fluorescence consumption, selenite substrate. Potency, µM (titrated, usually from 114 µM), most hits filed as inhibitors. 1% of 390,000 active; note: nearly all actives have a fitted effect of over 65% in size
Target sequence (O89049 whole entry, looked up): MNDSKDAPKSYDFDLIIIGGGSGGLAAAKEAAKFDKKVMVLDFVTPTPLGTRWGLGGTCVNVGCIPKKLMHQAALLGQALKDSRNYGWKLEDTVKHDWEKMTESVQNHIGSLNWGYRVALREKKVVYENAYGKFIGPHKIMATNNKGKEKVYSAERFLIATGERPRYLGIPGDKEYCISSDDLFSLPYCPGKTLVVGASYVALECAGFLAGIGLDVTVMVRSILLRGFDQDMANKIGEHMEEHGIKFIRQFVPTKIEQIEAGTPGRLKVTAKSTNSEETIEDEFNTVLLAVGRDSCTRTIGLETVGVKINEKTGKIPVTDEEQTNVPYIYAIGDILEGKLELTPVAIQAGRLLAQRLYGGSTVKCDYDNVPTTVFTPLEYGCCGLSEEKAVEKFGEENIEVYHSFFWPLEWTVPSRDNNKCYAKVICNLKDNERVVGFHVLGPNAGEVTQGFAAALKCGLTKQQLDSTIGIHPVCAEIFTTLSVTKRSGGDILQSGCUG
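Rat TrxR1 (90 nM in the dispensed reagent) was pre-reduced with 400 uM NADPH for 5 min at room temperature, then incubated with compound for 15 min. After 400 uM selenite was added, NADPH fluorescence (Ex 340/Em 450 nm) was followed for 8 min.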
Vif-APOBEC3F blk – blocks the Vif interaction with APOBEC3F. HeLa A3F-eYFP + Vif (tagged APOBEC3F with the HIV-1 protein that degrades it), YFP fluorescence increase. Potency, µM (series often up to 46.1 µM). 0.2% of 390,000 active; note: nearly all actives have a fitted effect of over 65% in size
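Fluorescence increase (Ex 488/Em 500-530) after overnight compound treatment at 37 deg C flags inhibition of Vif-driven A3F-eYFP loss in stable HeLa A3F-eYFP/Vif cells seeded overnight beforehand.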
Vif-APOBEC3G blk – Vif-A3G binding inhibition; Potency, µM (doses to about 46.1 µM), most hits filed as inhibitors; Q9HC16; HeLa A3G-eYFP + Vif (tagged APOBEC3G with the HIV-1 protein that degrades it), YFP fluorescence, overnight; 0.076% of 410,000 active; note: nearly all actives have a fitted effect of over 60% in size
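HeLa cells stably expressing Vif and C-terminally eYFP-tagged A3G, seeded overnight at 37 deg C, then exposed to compound by pintool overnight at 37 deg C. Rise in yellow fluorescence (Ex 488/Em 500-530, Acumen) marks blocked Vif-driven A3G degradation.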
VDR inh – blocks the human vitamin D receptor. 0.93% of 400,000 active. VDR-SRC2-3 peptide fluorescence polarization, 2 h. Potency, µM, actives largely listed as inhibitors. P11473
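Fluorescence polarization assay measuring small-molecule disruption of VDR binding to the coregulator peptide SRC2-3. Compounds were pin-transferred (23 nl) into the reagent mix and incubated 2 h at room temperature before reading.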
TrxR1 substrate – is turned over as a substrate by rat TrxR1 | O89049 | purified TrxR1 substrate turnover, NADPH consumption readout | Potency, µM (top dose mostly 114 µM) | 0.01% of 390,000 active | AID 588456; note: nearly all actives have a fitted effect of over 50% in size
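Rat TrxR1, dispensed at 90 nM, was prereduced with 400 uM NADPH (final) for 5 min at ~22 deg C, then incubated with compound 15 min before 400 uM selenite. A first-read NADPH fluorescence drop versus no-compound background flagged substrates.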
USP1 UbRho – validation of human USP1/UAF1 inhibitors; shares compounds with VDR inh; Ub-Rhodamine cleavage, fluorescence kinetic read; Potency, µM (series often up to 114 µM), usual class: inhibitors; 50% of 50 active
VDR confirm – confirmation of human vitamin D receptor inhibitors; Potency, µM, actives largely listed as inhibitors; shares compounds with VDR inh; 89% of 840 active; VDR-coactivator inhibition assay, qHTS confirmation
VDR FP fluor – confirmation of human VDR-coactivator binding inhibitors, fluorescein label; shares compounds with VDR inh; VDR-coactivator binding, fluorescein fluorescence polarization; Potency, µM (highest dose often 57.1 µM), hits mostly inhibitors; 48% of 840 active; AID 602200
VDR bla reporter – VDR (human) inhibition, cell-based beta-lactamase validation; AID 602202; 23% of 840 active; Potency, µM (series often up to 46.1 µM), most hits filed as inhibitors; VDR beta-lactamase reporter cells, FRET ratio; cells co-treated with VDR agonist LG190178; shares compounds with VDR inh
VDR viability – cytotoxic in counter-screen for VDR inhibitors. shares compounds with VDR inh. cytotoxicity counter-screen, cell viability, qHTS. Potency, µM (titrated, usually from 48.3 µM), hits mostly cytotoxic. 18% of 840 active; note: nearly all actives have a fitted effect of over 75% in size
GR counterassay – glutathione reductase inhibition, TrxR1 selectivity check; 55 tested, under 10 active; shares compounds with TrxR1 inh-1; activity change, negative = inhibition, % at 57.1 µM; purified GR, DTNB reduction absorbance 405 nm kinetic
TrxR1 inh-2 – validation of rat thioredoxin reductase 1 inhibitors; shares compounds with TrxR1 inh-1; recombinant TrxR1, NADPH fluorescence consumption, selenite substrate; Potency, µM, usual class: inhibitors; 50% of 55 active
TrxR1 insulin MOA – inhibits TrxR1-driven insulin reduction; shares compounds with TrxR1 inh-1; AID 652037; Potency, µM; 20% of 55 active; TrxR1 Trx-coupled insulin reduction, NADPH absorbance 340 nm;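 active = compounds with a measured potency under 100 micromolar; inconclusive = filed, but no rule given; inactive = potency at or above that, or unmeasurable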
TrxR1 inh-3 – inhibitors of rat thioredoxin reductase 1, DTNB reduction | Potency, µM | shares compounds with TrxR1 inh-1 | purified TrxR1, DTNB reduction, A412 | 90% of 55 active | AID 652256;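 active = a half-inhibiting concentration could be measured and was below 100 µM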
Large screens that a line does not name were inactive (follow-up assays come after a bar, where shown). This is a sample that favours compounds with a hit; in the whole collection about 1.8% have one here. Unless noted, calls come from the whole dose curve; as a rule, active = well fitted curve in the direction sought with a large enough effect; inconclusive = small, poorly fitted or top-dose-only effect, or another doubt; inactive = no such curve, though single readings can be large; an effect the other way counts as inactive or inconclusive.

O=c1[nH]c2ccccc2n1C1CCN(CCCC(c2ccc(F)cc2)c2ccc(F)cc2)CC1	VDR inh inconclusive | USP1 UbRho inconclusive
c1csc(CN2CCC3(CCNCC3)CC2)n1	none (no result: TrxR1 inh-1, Vif-APOBEC3F blk, Vif-APOBEC3G blk, TrxR1 substrate)
C[C@H]1COC2=C1C(=O)C(=O)c1c2ccc2c1CCCC2(C)C	TrxR1 inh-1 28µM, VDR inh 11µM | VDR confirm 20 | VDR FP fluor 25µM | VDR bla reporter inactive | VDR viability inactive
C[C@@H](Cc1cccc(C(F)(F)F)c1)NCCCc1ccccc1	none (no result: TrxR1 inh-1, Vif-APOBEC3F blk, Vif-APOBEC3G blk, TrxR1 substrate)
CC1COC2=C1C(=O)C(=O)c1c2ccc2c1CCCC2(C)C (configuration not stated)	VDR inh 7.1µM (no result: TrxR1 inh-1, Vif-APOBEC3F blk, Vif-APOBEC3G blk, TrxR1 substrate) | VDR confirm inconclusive | VDR FP fluor 14µM | VDR bla reporter inactive | VDR viability inactive
O=C1C=CC2C3C(=O)N(c4ccccc4)C(=O)C3C1N2Cc1ccccc1 (configuration not stated)	TrxR1 inh-1 3.5µM, Vif-APOBEC3G blk inconclusive, VDR inh inconclusive | GR counterassay inactive | TrxR1 inh-2 inconclusive | TrxR1 insulin MOA 17µM | TrxR1 inh-3 1.5µM
CC(C)(O)C1C2OC(=O)C1[C@]1(O)C[C@H]3O[C@]34C(=O)O[C@H]2[C@]14C (some centres not stated) (tested in a mixture with another compound)	none (no result: Vif-APOBEC3F blk, Vif-APOBEC3G blk, TrxR1 substrate)
O=C1CC(N2CCC(n3c(=O)[nH]c4ccccc43)CC2)C(=O)N1c1ccc(F)cc1 (configuration not stated)	none
O=c1oc(Cl)c(Cl)c2ccccc12	TrxR1 inh-1 7.5µM, VDR inh 25µM | USP1 UbRho 7.4µM | VDR confirm 5 | VDR FP fluor inconclusive | VDR bla reporter inconclusive | VDR viability 17µM
COc1ccc(NC(=O)CN2C(=O)CN=C(c3ccccc3)c3ccccc32)c(OC)c1	none
